Inconclusive results are not listed. Activity calls are given as the source filed them. Calls follow the shape of the dose curve; as a rule, active = well fitted inhibition curve with a large enough effect; inconclusive = small, poorly fitted or top-dose-only effect; inactive = flat fitted curve, though single readings scatter.
Legend:
Test in all cases: qHTS profiling for inhibitors of Plasmodium falciparum proliferation (AID 504749); also: nearly all actives have a fitted effect of over 60% in size
Details in all cases: P. falciparum in erythrocytes, SYBR Green DNA, 72 h; series mostly up to 28.7 µM
[1] = system: ATS189
How it was run: (§1)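 SYBR Green fluorescence of parasite DNA, read after lysis and overnight dark incubation, measured growth over 72 h in erythrocyte culture at 0.3% parasitemia and 2.5% hematocrit. Data normalised to DMSO and 0.29 uM artemisinin, with plate-drift correction.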

[2] = system: ATS95
How it was run: as §1

[3] = system: C2A
How it was run: as §1

[4] = system: CP185
How it was run: as §1

[5] = system: CP191
How it was run: as §1

[6] = system: CP217
How it was run: as §1

[7] = system: CP237
How it was run: as §1

[8] = system: CP238
How it was run: as §1

[9] = system: CP247
How it was run: as §1

[10] = system: CP250
How it was run: as §1

[11] = system: CP252
How it was run: as §1

[12] = system: CP256
How it was run: as §1

[13] = system: CP260
How it was run: as §1

[14] = system: CP265
How it was run: as §1

[15] = system: CP286
How it was run: as §1

[16] = system: DFO2036
How it was run: as §1

[17] = system: ECU
How it was run: as §1

[18] = system: FAB9
How it was run: as §1

[19] = system: HB3
How it was run: as §1

[20] = system: ICS
How it was run: as §1

[21] = system: N140
How it was run: as §1

[22] = system: P93_24
How it was run: as §1

[23] = system: P94_40
How it was run: as §1

[24] = system: PAD
How it was run: as §1

[25] = system: PC49
How it was run: as §1

[26] = system: SC27B
How it was run: as §1

[27] = system: TAB109
How it was run: as §1

[28] = system: TAB113
How it was run: as §1

[29] = system: TAB165
How it was run: as §1

Measured: Potency

N[C@H](Cc1ccc(O)c(O)c1)C(=O)O
inactive: all assays above

From PubChem BioAssay (NCATS)
